This is a sample that favours compounds with a hit; in the whole collection about 2.3% have one here.
Nrf2 activator: Nrf2 pathway activation; AREc32 ARE-luciferase reporter (MCF7-derived line), luminescence, 24 h; Potency, µM (highest dose often 46.1 µM), most hits filed as activators; 410,000 compounds, 0.31% hits; AID 624171; further: nearly all actives have a fitted effect of over 65% in size
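For detection, Steady-Glo was added and plates sat 30 min at RT; before that, AREc32_Fluc cells grown overnight in OPTI-MEM/5% FBS had been treated with 23 nL compound for 24 hr at 37 deg C.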
Nrf2 block: Nrf2 pathway inhibition | 360,000 compounds, 2.1% hits | Potency, µM (highest dose often 46 µM), most hits filed as inhibitors | A549 ARE-Fluc reporter, luciferase luminescence, 18-24 h | AID 504444; further: nearly all actives have a fitted effect of over 60% in size
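Cells were seeded and rested 2 h, then exposed to compounds for 18-24 h. CellTiter-Fluor was read first as a viability measure. BugLite was added 15 min before the final luminescent read of ARE-luciferase activity in A549 cells.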
A549 tox: counter-screen for Nrf2 inhibitors: cytotoxicity in A549 cells. A549 ARE-Fluc cells, CellTiter-Fluor viability, 18-24 h. Potency, µM (series often up to 46 µM), actives largely listed as inhibitors. 390,000 compounds, 0.16% hits. AID 504648
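A549 ARE_Fluc cells in 5% FBS OPTI-MEM were exposed to compounds in concentration-response for 18-24 h at 37 deg C. Viability was read by CellTiter-Fluor fluorescence (Ex 405/Em 525) after 30 min, before the luciferase read.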
IL2 activator: activates IL-2 in a cell-based reporter assay. IL-2 activation reporter assay, cell-based qHTS; stimulated with anti-CD3/CD4/CD28 beads; in transgenic mouse T cells. activation, % (series mostly up to about 46 µM). 360,000 compounds, 0.065% hits. AID 652025; in the data active means activation above about 50%; inconclusive means mostly about 30% to 49%
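Readout: EGFP and DsRed signals by fluorescent plate cytometry. Unstimulated transgenic mouse T cells received compound 60 min before antibody-bead stimulation, then incubated 18 h at 37 degrees C.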
A number is an active result; 0 = inactive; ? = inconclusive; - = no result shown; ! = repeats disagree; [ ] = remark or other dose. Unless noted, the call rests on the fitted dose curve; in most records, active means well fitted curve in the direction sought with a large enough effect; inconclusive means small, poorly fitted or top-dose-only effect, or another doubt; inactive means no such curve, though single readings can be large; an effect the other way counts as inactive or inconclusive.

SMILES	Nrf2 activator	Nrf2 block	A549 tox	IL2 activator
CCc1ccc(-c2cc(C)no2)cc1S(=O)(=O)N1CCN(c2cc(C)ccc2C)CC1	0	0	0	0
O=C(CSc1nnc(-c2ccncc2)n1Cc1ccco1)Nc1ccccc1Cl	0	0	0	0
C[C@@H]1CC=C[C@H]2[C@H]1C(=O)N(Cc1ccccc1)[C@H]2c1ccc2ccccc2c1	0	20.6µM	?	0
COc1ccc(NC(=O)CC2C(=O)N(Cc3ccccc3)C(=S)N2CCN2CCOCC2)cc1 (stereo not given)	0	0	0	0
Cc1cc(C)cc(NC(=O)c2ccc3c(O)c(S(=O)(=O)c4ccccc4)c(=O)[nH]c3c2)c1	0	0	0	-
CCOC(=O)c1nc(Nc2ccc(C(=O)OC(C)C)cc2)c2ccccc2n1	0	?	0	-
CCOC(=O)c1ccc(Nc2nc3ccccc3nc2NS(=O)(=O)c2ccc(Cl)cc2)cc1	0	0	0	-
O=C(c1noc2c1CCCCC2)N1CCN(c2cccc(C(F)(F)F)c2)CC1	0	?	0	-
CCCCn1c(N)c(N(CCC(C)C)C(=O)COC(=O)c2ccc([N+](=O)[O-])s2)c(=O)[nH]c1=O	0	23µM	0	0
CCOC(=O)c1csc(-c2sccc2Br)n1	14µM	?	0	0
COc1ccc(NCC(=O)Nc2cccc(S(=O)(=O)N3CCCC3)c2)cc1Cl	0	18.4µM	0	0
COc1cc(C(=O)N2CCc3c([nH]c4ccccc34)C2c2ccc(C)cc2)cc(OC)c1OC (stereo not given)	0	-	?	-
CCCc1c(C(=O)Nc2cc(C(C)(C)C)on2)cnn1-c1ccccc1	0	6.51µM	0	0
O=S(=O)(c1ccc(Oc2ccccc2)cc1)N1CCOCC1	0	-	0	0
Cc1ccc(S(=O)(=O)Nc2ccc3c(c2)OCCO3)cc1	0	0	0	0
COc1ccc(C(=O)CCS(=O)(=O)c2ccc(C)cc2)cc1	?	0	0	0
CC(C)(C)c1cnnn1-c1ccc(/C=N/Nc2ccc([N+](=O)[O-])cc2)cc1	0	?	16µM	0
COc1ccc(C2c3c(n(CCCc4ccccc4)cnc3=N)Oc3ccc4ccccc4c32)cc1OC (stereo not given)	-	0	0	-
Cc1ccsc1CNc1ncnc2ccc(-c3ccc4c(c3)OCO4)cc12	-	?	0	-
CC(C)(C)/C(O)=C/c1nc2cc(Cl)ccc2oc1=O	10µM	0	0	0
COc1cc(/C=N/Nc2ccccc2[N+](=O)[O-])cc(OC)c1O	10µM	0	0	0
OC(c1ccccc1)(c1nc(-c2ccc3c(c2)OCO3)cs1)C(F)(F)F (stereo not given)	0	-	-	0
CCOC(=O)C1CCCN(Cc2nc(N)nc(Nc3ccc(Cl)cc3)n2)C1 (stereo not given)	0	25.9µM	0	0
CCN(Cc1ccccc1)S(=O)(=O)c1ccc(C(=O)Nc2nnc(C)o2)cc1	0	13µM	0	0
CCc1ccc(CN(Cc2ccco2)c2cnc(S(C)(=O)=O)nc2C(=O)Nc2c(C)cccc2C)cc1	0	0	0	-
SMILES	Nrf2 activator	Nrf2 block	A549 tox	IL2 activator
Cc1[nH]c2ccc(-c3nnc(SCC(=O)c4ccc(F)cc4)o3)cc2c1C	0	?	0	0
O=C(Nc1nc(-c2cccs2)c(C(=O)C(F)(F)F)s1)c1ccco1	0	?	0	0
O=C(CSc1nc2ccccc2s1)N/N=C/c1ccco1	5µM	0	0	0
O=S(=O)(c1ccc2c(c1)OCCO2)N1CCN(S(=O)(=O)c2ccc(Br)cc2F)CC1	-	0	0	-
COc1ccc(N2CCN(C(=S)Nc3ccccc3)CC2)cc1	0	0	0	0
COc1ccc(OC)c(S(=O)(=O)N2CCN(S(=O)(=O)c3ccc4c(c3)OCCO4)CC2)c1	-	0	0	-
COc1ccc(C(CC(=O)c2ccc(O)cc2)S(=O)(=O)c2ccc(C)cc2)cc1 (stereo not given)	12.6µM	0	0	0
Cc1noc(C)c1C(=O)N1CCN(c2ccc(OCc3ccccc3)cc2)CC1	0	20.6µM	0	0
N#CC(C(=O)OC1CCCCC1)c1nc2ccccc2nc1N1CCOCC1 (stereo not given)	0	0	0	70
COc1ccc(CCNC(=S)N2CCC(C(=O)c3ccc(F)cc3)CC2)cc1OC	0	16µM	0	0
COc1ccc(CCNc2ncnc3cc(OC)c(OC)cc23)cc1OC	0	21µM	0	0
O=C(c1ccc(Cl)c(S(=O)(=O)N2CCCCCC2)c1)N1CCN(c2ccccc2O)CC1	0	18µM	0	0
O=C(CCCOc1ccc(Br)cc1)Nc1ccc(S(=O)(=O)N2CCOCC2)cc1	0	14.6µM	0	0
Cc1ccc2oc(=O)c(/C=C(\O)C(C)(C)C)nc2c1	?	0	0	0
Cc1cccc(N2CCN(C(=O)c3cc(S(=O)(=O)N4CCCC4)cn3C)CC2)c1C	0	18.4µM	0	0
CSc1nc(N)n2nc(-c3ccccc3)cc2n1	7.9µM	?	0	0
COc1ccc(C(=O)Nc2ccc(NC(=O)c3cccs3)cc2)cc1Cl	0	0	0	0
Cc1ccc(-c2n[nH]c(=S)n2/N=C/C=C/c2ccccc2[N+](=O)[O-])cc1	?	0	0	0
CN1CCN(c2ccc(Nc3ccnc4cc(Cl)ccc34)cc2)CC1	0	?	6.51µM	0
COc1ccc(C2=Nn3c(nnc3-c3ccc(OC)cc3OC)SC2)cc1	-	?	0	-
COc1ccc(Br)cc1C1NC(c2ccc3c(c2)OCO3)=CC(c2cc(Cl)ccc2O)N1 (stereo not given)	-	0	0	-
O=C(Nc1ccc(N2CCN(C(=O)c3ccc(Cl)cc3)CC2)cc1)c1ccc2c(c1)OCCO2	0	6.51µM	0	0
CN(c1cccc(Cl)c1)S(=O)(=O)c1cccc(C(=O)Nc2nc3ccccc3[nH]2)c1	0	?	0	0
CC1CCC/C=C/C(=O)c2c(O)cc(O)cc2CC(=O)O1 (stereo not given)	0	5.8µM	13µM	0
COc1ccc(CNC(=O)CCSc2ccc(F)cc2)cc1OC	0	0	0	0
SMILES	Nrf2 activator	Nrf2 block	A549 tox	IL2 activator
Cc1ccc(C)c(S(=O)(=O)c2nnn3c2nc(Nc2ccc(F)c(Cl)c2)c2sccc23)c1	0	?	?	-
COc1cccc(N2CCN(C(=O)C3CCCN(S(=O)(=O)c4ccc(Br)s4)C3)CC2)c1 (stereo not given)	0	16.4µM	0	-
O=C1C(=Cc2cccc(F)c2)Cc2ccccc21	10µM	-	-	0
O=[N+]([O-])c1cc(-c2ccccc2)cc([N+](=O)[O-])c1O	0	16µM	?	0
COC(=O)c1ccccc1NC(=O)C1=CC(c2ccc(C)cc2)=NS(=O)(=O)N1C	0	18µM	0	-
Cc1ccc(S(=O)(=O)N(C)CCN(C)c2nc(-c3cccs3)nc3ccccc23)cc1	-	0	0	-
Cc1cc(N/N=C/c2ccccc2O)c2ccccc2n1	0	18µM	0	0
COc1ccc(OC)c(CCNC(=O)CCCn2c(=O)c3cccn3c3ccccc32)c1	0	0	0	-
COc1ccccc1CC(Cc1nc2ccccc2[nH]1)c1nc2ccccc2[nH]1 (stereo not given)	0	0	0	0

High-throughput results: PubChem BioAssay, National Center for Advancing Translational Sciences (NCATS)
